EWS-Fli block = EWS/Fli-driven NR0B1 reporter inhibitors, primary screen, A673 cells, NR0B1 luciferase, luminescence, MLPCN library; viability-normalised; inhibition, % at 12.6 µM; 350,000 tested, 0.67% active; AID 651661, 2012;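 active = mean inhibition of at least 50% after viability correction, with every replicate also passing that limit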;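 also: firefly luciferase signal divided by Alamar Blue viability fluorescence both relative to DMSO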
TROY signal inh = inhibitors of TROY-driven NF-kB signaling, primary screen, Q293 LMP1-TROYcd cells, NF-kB luciferase, uHTS. Q293 LMP1-TROYcd NF-kB luciferase reporter, 4 h. inhibition, % at 10 µM. 360,000 tested, 0.98% active;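 active = compounds whose plate-normalised and pattern-corrected inhibition of the luciferase reporter signal at the single screening dose is 50% or more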
LGR2 inh = inhibitors of bursicon-induced LGR2 CRE-luciferase signal, primary screen, cell-based, HEK293, CRE-luciferase reporter, bursicon stimulation; Drosophila bursicon receptor LGR2 (rickets); bursicon-stimulated, 4 h; inhibition, % at 9.99 µM; 380,000 tested, 0.35% active;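 active = drop in luminescence signal, shown as inhibition above about 50% in the replicate tests, limit read from the data, passing the limit was not always enough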;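 also: agonist challenge used bursicon conditioned medium at about half maximal strength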
LMP1 NFkB inh = EBV LMP1-driven NF-kappaB luciferase reporter inhibitors, primary screen, cell-based, luminescence, single point; inhibition, % at 12.5 µM; LMP1-induced NF-kappaB luciferase reporter cells; 350,000 tested, 0.69% active; in the data active = inhibition above about 41%;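 also: 0% = neutral control wells and 100% = reference inhibitor control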
TWEAK-Fn14 inh = inhibitors of TWEAK-Fn14 signaling, primary screen, luciferase reporter cells, uHTS; TWEAK-stimulated Fn14 reporter cells, luciferase luminescence, 8 h; 360,000 tested, 2% active; inhibition, % at 10 µM; in the data active = inhibition above about 50%
* marks the source's active call; other numbers are inactive results; · = no result given; ! = repeats disagree. Shown are actives, neighbours in structure and some others; about 2.6% of the full set was active somewhere.

SMILES	EWS-Fli block	TROY signal inh	LGR2 inh	LMP1 NFkB inh	TWEAK-Fn14 inh
CCCNC(=O)[C@H]1[C@H](CO)[C@H]2Cn3c(ccc(-c4ccc(OC)cc4)c3=O)[C@H]2N1CCC	0	·	4	·	·
COCC(=O)Nc1ccc2c(c1)[C@H]1C[C@@H](CC(=O)NCc3ccc(-c4ccccc4)cc3)O[C@@H](CO)[C@H]1O2	5	·	3	·	·
C[C@H]1CCCCO[C@@H](CN(C)C(=O)Nc2cccc3ccccc23)[C@@H](C)CN([C@@H](C)CO)C(=O)c2cc(NS(=O)(=O)c3ccccc3)ccc2O1	8	·	27	·	·
CCCOc1ccc(/C=N/Nc2cccc([N+](=O)[O-])c2)c(O)c1	·	-58	-80	-60	-9
CNc1cncc(-c2cc(C)c(O)c(C)c2)n1	52*	-5	-22	·	-2
C[C@@H]1CCCCO[C@H](CN(C)CC2CCCCC2)[C@@H](C)CN([C@H](C)CO)C(=O)c2cc(NS(C)(=O)=O)ccc2O1	0	·	1	·	·
Cc1ccccc1OC(C)c1nc(-c2ccccc2)no1 (stereo not drawn)	·	·	·	-4	29
Cc1ccc(C)c(Nc2cc(C)nc(-c3ccccc3O)n2)c1	62*	9	4	15	9
COc1ccc(C(C)=O)cc1CSc1nnc(Nc2ccc(C)cc2)s1	3	29	·	8	63*
CCCCn1c(N)c(S(=O)(=O)c2ccc(C)cc2)c2nc3ccccc3nc21	7	65*	2	-6	52*
CCc1ccc(NC(=O)c2cnn3ccccc23)cc1	71*	53*	·	35	93*
CC(C)NC(=O)N(C)C[C@@H]1Oc2ncc(C#CC(C)(C)O)cc2C(=O)N([C@H](C)CO)C[C@@H]1C	-12	·	8	·	·
C=CCN1c2ccccc2[C@]23C[C@@H](C(=O)OC)N(C(=O)c4ccc(Br)cc4)C2=NC(C(=O)OC)=C(C(=O)OC)[C@H]13	15	31	7	3	61*
O=C(Nc1nc2ccc(F)cc2s1)C1CCN(S(=O)(=O)c2cc([N+](=O)[O-])ccc2Cl)CC1	-4	34	4	21	84*
CCCCCCCOC(=O)C[N+](C)(C)CCOC1CC2CCC1(C)C2(C)C (stereo not drawn)	67*	63*	23	11	46
Cc1cc(Sc2ccc([N+](=O)[O-])cn2)ccc1Br	0	-20	-14	11	-20
O=C(c1cccnc1)N1CC2(C1)[C@@H](c1ccccc1)[C@@H](CO)N2CC1CC1	6	·	4	·	·
O=C(C[C@H]1CC[C@H](NC(=O)Nc2ccc3c(c2)OCO3)[C@@H](CO)O1)NCc1ccccc1	-1	·	11	·	·
C[C@@H]1CCCCO[C@H](CN(C)C(=O)CCC(F)(F)F)[C@@H](C)CN([C@@H](C)CO)C(=O)c2cc(NS(=O)(=O)c3cn(C)cn3)ccc2O1	-12	·	-22	·	·
O=c1oc(Nc2ccc(F)cc2)nc2ccccc12	·	6	24	-15	58*
CC1=NNC(=O)/C1=C\c1cn(-c2ccccc2)nc1-c1ccccc1	82*	90*	106*	-56	106*
CC(C)n1c(SCC(=O)Nc2nc3ccccc3s2)nc2c1c(=O)n(C)c(=O)n2C	·	35	18	18	-19
O[C@H]1CN(CC2CCCCC2)[C@@H](c2ccc(Cl)cc2)C[C@@H]1n1cc(C2CC2)nn1	16	52*	10	8	30
Cc1cccc(S(=O)(=O)N2C[C@@H]3N[C@H](C2)C3c2ccc(-c3ccncc3)cc2)c1 (stereo partly drawn)	57*!	·	-1	·	·
CC(C)(C)c1cc(N2CCOCC2)n2ncc(-c3ccccc3)c2n1	8	18	4	-8	5
SMILES	EWS-Fli block	TROY signal inh	LGR2 inh	LMP1 NFkB inh	TWEAK-Fn14 inh
COc1cc2oc(=O)cc(-c3ccc(-c4ccc(CO)cc4)cc3)c2c(OC)c1OC	-18	44	2	13	66*
Cc1cc(C(=O)Cn2ncc(Cl)c(Cl)c2=O)c(C)n1CC(F)(F)F	17	64*	·	-45	95*
Cc1ccc(-c2csc3ncnc(Sc4nnc(CN5CCCCCC5=O)o4)c23)cc1	·	35	·	42*	85*
COc1ccc(NC(=O)c2ccc3c(c2)NC(=O)CS3)cc1S(=O)(=O)Nc1ccc(Br)cc1	-17	31	16	-12	17
CC(C)=CCc1cc([C@@H]2COc3c(ccc4c3C=CC(C)(C)O4)C2)c(O)cc1O	12	10	14	17	63*
Cc1ccc(NC(=O)Nc2cccc([N+](=O)[O-])c2)cc1F	·	45	-15	10	79*
C[C@H](CO)N1C[C@H](C)[C@H](CN(C)C(=O)CN(C)C)Oc2ncc(-c3ccccc3F)cc2C1=O	-9	·	14	·	·
CCCN(CC(=O)Nc1ccccc1C)C(=O)COc1c(C)cccc1C	-5	-18	-21	7	9
Cc1ccc(C(=O)NCC(=O)N(C)Cc2cccc(F)c2)s1	-12	-9	-14	51*	-4
COC(=O)c1ccc(COc2ccccc2/C=C(\C#N)C(=O)Nc2ccccc2C)cc1	·	7	-19	-12	-12
CCCOC(=O)C1=C(C)NC(=O)NC1c1cccc2ccccc12 (stereo not drawn)	·	-6	-1	-2	-2
O=C(Cc1ccncc1)N1C[C@@H]2N[C@H](C1)C2c1ccc(-c2ccccc2)cc1 (stereo partly drawn)	2	·	-12	·	·
COc1ccccc1N(Cc1ccccc1)S(=O)(=O)c1cccc(C(=O)Nc2ccc(C)cn2)c1	21	20	15	12	53*
COc1cc(CNc2ccc3c(c2)OCCO3)ccc1OCC(N)=O	-10	28	1	4	34
CCC(=O)N(C)C[C@H]1Oc2cc(C#CC3CCCC3)ccc2S(=O)(=O)N([C@H](C)CO)C[C@H]1C	1	·	21	·	·
CC(C)(C)OC(=O)N1CCC[C@@H]1C(=O)N1CCC[C@H]1C(=O)NCc1ccccc1	-8	·	3	·	·
O=C(CCN1CCOCC1)c1ccc(N2CCCCC2)cc1	30	7	-38	2	55*
C[C@@H]1CN([C@H](C)CO)C(=O)c2cc(NS(=O)(=O)c3ccc(F)cc3)ccc2O[C@@H]1CN(C)C	-6	·	6	·	·
CC(C)n1nc(C(=O)Oc2ccc(Cl)cc2)c2ccccc2c1=O	·	35	19	2	51*
COc1ccc(Nc2nnc(-c3ccncc3)s2)cc1Cl	10	51*	-2	5	38
N#CC(C#N)=C1C=CC=CN1/C(=C\c1ccco1)C(=O)c1ccc(Br)cc1	·	78*	23	-21	92*
Cc1ccc(NC(=O)CSc2nccn(-c3ccc4c(c3)OCCO4)c2=O)cc1	-14	35	-7	3	25
CN1CCN(C(=O)C[C@H]2C[C@H]3c4cc(NC(=O)CC5CC5)ccc4O[C@H]3[C@H](CO)O2)CC1	-6	·	2	·	·
COc1cccc(/C=N/NC(=O)CN2CC(c3ccccc3)CC2=O)c1OC (stereo not drawn)	4	-10	·	75*	3
COc1ccc(Nc2ncc(C(=O)O)c3ccccc23)cc1	·	-26	·	-6	-12
C[C@@H]1CN([C@@H](C)CO)C(=O)c2cc(-c3ccc(F)cc3)cnc2O[C@@H]1CN(C)C(=O)c1ccncc1	-2	·	9	·	·
